Molecules are shown by their SMILES. Records with an inconclusive call do not appear. The source made the active and inactive calls. Calls come from the whole dose curve; as a rule, active = well fitted inhibition curve with a large enough effect; inconclusive = small, poorly fitted or top-dose-only effect; inactive = no such curve, though single readings can be large or run the other way. Numbered stars: 1 amine (or outer) side, 2 acyl side, 3 side chain; on linkers, the order of the positions; unused ones are H or OH. Bridge positions count the residues as written; N and C are the ends. Square brackets hold non-standard residues; d marks the D form. Peptide text beside a SMILES is read from it. I, II: the chains in the order shown. * marks the point of attachment. ξ: configuration not given here. Actinocin(9to1) = Cc1c2oc3c(C)ccc(C(=O)[*:1])c3nc-2c(C(=O)[*:2])c(N)c1=O; ξNMeV = CNC(C(=O)O)C(C)C; Cbz = O=C(OCc1ccccc1)*; Nva = CCC[CH](N)C(=O)O; ξV = CC(C)C(N)C(=O)O; Sar = CNCC(=O)O

The test system of this assay is zebrafish Abcb4 (ABCB1 homolog). The assay can be described thus: qHTS for characterization and localization of zebrafish homologs of the human ABCB1 multidrug transporter: ABCB4 transfected cells. The conditions noted are these: CellTiter-Glo viability luminescence, 72 h; series mostly up to 46.1 µM; activity change, negative = inhibition: at the top concentration. The text has this: The zebrafish has emerged as a potential model to study the blood-brain barrier (BBB) given its similarities with mammalian systems. However, little information has been available with regard to homologous ATP-binding cassette transporters expressed at the zebrafish BBB. Two transporters that are highly expressed at the human BBB are P-glycoprotein (P-gp, encoded by the ABCB1 gene) and ABCG2 (encoded by the ABCG2 gene). In this study, we focus on characterization of P-gp homologs in the zebrafish, which has two genes that are homologous to human ABCB1 - abcb4 and abcb5. We generated stably-transfected cell lines to determine their substrate specificities. […] Zebrafish abcb4 also colocalized with claudin 5 expression in brain endothelial cells.
A high-throughput screen was performed as previously described on empty vector transfected cells, P-gp-overexpressing MDR-19 cells and cells transfected with full-length zebrafish abcb4 (ZF Abcb4) or abcb5 (ZF Abcb5). Briefly, cells were plated into 1536-well plates at a density of 500 cells/well in 5 uL media. P-gp substrate compounds (approximately 90) selected from our previous study were then added at varying concentrations using a 1536-head pin tool (Kalypsis, San Diego, CA) and plates were incubated at 37C in 5% CO2 for 72 h. CellTiter-Glo reagent (Promega) was dispensed into the wells, incubated for 5 min and luminescence was read on a ViewLux instrument (Perkin-Elmer).
Cytotoxic compounds were defined as those that yielded a curve class of -1.1, -1.2, -2.1, -2.2, -2.3, or -2.4, a maximum response of >50% and an AC50 of < 10 uM. All compounds from screening analysis were tested in Vector (empty vector control), MDR-19 (P-gp overexpressing), zebrafish abcb4 (ZF Abcb4) and abcb5 (ZF Abcb5) expression cell lines.
1. Tobie D Lee, Olivia W Lee, Kyle R Brimacombe, Lu Chen, Rajarshi Guha, Sabrina Lusvarghi, Bethilehem G Tebase, Carleen Klumpp-Thomas, Robert W Robey, Suresh V Ambudkar, Min Shen, Michael M Gottesman, Matthew D Hall. A High-Throughput Screen of a Library of Therapeutics Identifies Cytotoxic Substrates of P-glycoprotein. Mol Pharmacol. 2019, Nov;96(5):629-640.
For orientation: In qHTS, concentration-response curves come from the screen itself.
`CC(C)(C)c1cnc(CSc2cnc(NC(=O)C3CCNCC3)s2)o1`: the Potency is 38.2 µM (active). Consider `C#Cc1cccc(Nc2ncnc3cc(OC)c(OCCCCCCC(=O)NO)cc23)c1`, for which the Potency is 13.2 µM (active). Turning to `CC(C)C[C@@H](C=O)NC(=O)[C@H](CC(C)C)NC(=O)[C@H](CC(C)C)NC(=O)OCc1ccccc1` (Cbz-Leu-Leu-Leu-aldehyde), the Potency was 2.96 µM (active). With `C#CCN(Cc1cc2c(=O)n(C)c(CN3CCN(C)CC3)nc2cc1Cl)c1ccc(C(=O)NCc2cccnc2)cc1`, the “activity change, negative = inhibition” value was -12.2% (inactive). Consider `Cc1ccc(C(=O)N(CCCN)C(c2nc3cc(Cl)ccc3c(=O)n2Cc2ccccc2)C(C)C)cc1` (stereo not given), for which the Potency is 20.9 µM (active).

Regarding `O=C(NC1CC1)c1cccc(-c2ccc3c(NC(=O)C4CC4)n[nH]c3c2)c1`, the “activity change, negative = inhibition” value was -11.5% (inactive). The same measure, in the same setting: under `O=C(NC1CCNCC1)c1[nH]ncc1NC(=O)c1c(Cl)cccc1Cl` stands 0% (inactive). As to `CCN(CCCO)CCCOc1ccc2c(Nc3cc(CC(=O)Nc4cccc(F)c4)[nH]n3)ncnc2c1`, the “activity change, negative = inhibition” value is 1.58% (inactive).

For the molecule `CCc1c(O)cc(O)c(C(=O)c2ccc(OCCN3CCOCC3)c(OC)c2)c1CC(=O)N(CCOC)CCOC`, the “activity change, negative = inhibition” value is -0.0218% (inactive).

For `CCS(=O)(=O)c1cccc(-c2cc(C(=O)NC3CCN(C)CC3)c(C)c3[nH]c4ncc(C)cc4c23)c1`, the “activity change, negative = inhibition” value was 0.87% (inactive). For the molecule `C[C@@H]1O[C@@H](O[C@H]2[C@@H](OC(=O)[C@]34CCC(C)(C)CC3C3=CCC5[C@@]6(C)C[C@H](O)[C@H](O[C@@H]7O[C@H](CO)[C@@H](O)[C@H](O)[C@H]7O[C@@H]7OC[C@@H](O)[C@H](O)[C@H]7O)[C@@](C)(C(=O)O)C6CC[C@@]5(C)[C@]3(C)CC4)OC[C@H](O)[C@@H]2O)[C@H](O)[C@H](O)[C@H]1O[C@@H]1OC[C@@H](O)[C@H](O)[C@H]1O` (stereo not given in full), the activity change, negative = inhibition is -5.3% [at 8.96 µM] (inactive). With `CCCC(C=O)NC(=O)C(CC(C)C)NC(=O)C(CC(C)C)NC(=O)OCc1ccccc1` (stereo not drawn) (Cbz-Leu-Leu-[Nva]-aldehyde; configuration not given here), the Potency is 3.72 µM (active).

Consider `Cc1cc(N)c2ccccc2[n+]1CCCCCCCCCC[n+]1c(C)cc(N)c2ccccc21`, for which the “activity change, negative = inhibition” value is 3.65% (inactive).

Regarding `CCc1cccc(CC)c1NC(=O)N1Cc2[nH]nc(NC(=O)c3ccc(N4CCN(C)CC4)cc3)c2C1`, the “activity change, negative = inhibition” value was 2.17% (inactive). Regarding `CN(C)c1ccc(C(=C2C=CC(=[N+](C)C)C=C2)c2ccc(N(C)C)cc2)cc1`, the Potency is 13.2 µM (active).

Consider `COc1ccc(CC2C(=O)NC(C)C(=O)N(C)C3Cc4ccc(cc4)Oc4cc(ccc4OC4OC(CO)C(O)C(O)C4O)CC(C(=O)NC(C)C(=O)NC(C)C(=O)N2C)N(C)C3=O)cc1` (stereo not given), for which the “activity change, negative = inhibition” value was -18.4% [at 15.2 µM] (inactive). Consider `C[C@@H]1O[C@@H](O[C@H]2[C@H](O)[C@@H](O)[C@H](O[C@H]3[C@H](O[C@H]4CC[C@@]5(C)C(=CC[C@@H]6C5CC[C@]5(C)[C@@H]7[C@H](C[C@@H]65)O[C@]5(CC[C@@](C)(CO[C@@H]6O[C@H](CO)[C@@H](O)[C@H](O)[C@H]6O)O5)[C@H]7C)C4)O[C@H](CO)[C@@H](O)[C@@H]3O)O[C@@H]2CO)[C@H](O)[C@H](O)[C@H]1O` (stereo not given in full), for which the “activity change, negative = inhibition” value is -18.3% [at 15.2 µM] (inactive). As for `CC(C)CC(=O)Nc1n[nH]c2c1CN(C(=O)C1CCN(C)CC1)C2(C)C`, the “activity change, negative = inhibition” value is 4.88% (inactive).

For `Cc1c2oc3c(C)ccc(C(=O)N[C@@H]4C(=O)NC(C(C)C)C(=O)N5CCC[C@H]5C(=O)N(C)CC(=O)N(C)C(C(C)C)C(=O)O[C@@H]4C)c3nc-2c(C(=O)N[C@@H]2C(=O)NC(C(C)C)C(=O)N3CCC[C@H]3C(=O)N(C)CC(=O)N(C)C(C(C)C)C(=O)O[C@@H]2C)c(N)c1=O` (stereo not given in full) (I: T[ξV]P[Sar][ξNMeV] / II: T[ξV]P[Sar][ξNMeV]; ester I:1-I:C, II:1-II:C; linker I:N-II:N via Actinocin(9to1)), the Potency was 0.418 µM (active). Take `N=C(N)c1ccc(OCCCCCOc2ccc(C(=N)N)cc2)cc1`: the “activity change, negative = inhibition” value is -22.7% (inactive). In the case of `CC1(C)CC[C@]2(C(=O)OC3OC(CO)C(O)C(O)C3O)CC[C@]3(C)C(=CCC4[C@@]5(C)CC[C@H](OC6OC(C(=O)O)C(O)C(O)C6O)C(CO)(CO)C5CC[C@]43C)[C@@H]2C1` (stereo not given in full), the “activity change, negative = inhibition” value was 4.01% [at 15.2 µM] (inactive). The same measure, in the same setting: as for `CN(C)C1CCN(C(=O)c2ccc(NC(=O)Nc3nc(N4CCOCC4)nc(N4CCOCC4)n3)cc2)CC1`, the figure is -13.5% (inactive); as for `COc1cc2c(NC3CCN(C(C)C)CC3)nc(N3CCCN(C)CC3)nc2cc1OCCCN1CCCC1`, -9.68% (inactive); as for `COc1cc(N2CCC(O)CC2)ccc1Nc1nc(Nc2ccccc2S(=O)(=O)C(C)C)c2[nH]cnc2n1`, -13.2% (inactive). As for `CC(NCc1ccc2c(c1)nc(NC(=O)c1ccc(-c3cn[nH]c3)s1)n2CC(C)(C)O)C(C)(C)C` (stereo not given), the Potency is 6.62 µM (active). As for `CCn1c(-c2nonc2N)nc2c(C#CC(C)(C)O)ncc(OC[C@H]3CCCNC3)c21`, the “activity change, negative = inhibition” value is -13.4% (inactive). With `Cc1nc(Nc2n[nH]c3c2CN(C(=O)N[C@H](CN(C)C)c2ccccc2)C3(C)C)c2sccc2n1`, the “activity change, negative = inhibition” value was -30.3% (inactive). With `Cc1cc(Nc2cc(N3CCN(C)CC3)nc(Sc3ccc(NC(=O)C4CC4)cc3)n2)n[nH]1`, the “activity change, negative = inhibition” value is 3.38% (inactive). Turning to `CO[C@H]1/C=C/C=C/C=C/C[C@H](OC(=O)[C@@H](C)NC(=O)C2CCCCC2)[C@H](C)[C@@H](O)/C(C)=C/CCc2cc(O)cc(c2)NC(=O)C1`, the “activity change, negative = inhibition” value was -15.5% [at 15.2 µM] (inactive). `C=CCn1c(=O)c2cnc(Nc3ccc(N4CCN(C)CC4)cc3)nc2n1-c1cccc(C(C)(C)O)n1`: the Potency is 4.18 µM (active).

Take `CCN(CC)Cc1ccc(C(=O)N(CCc2ccccc2OC)[C@@H]2CCNC2)cc1`: the “activity change, negative = inhibition” value was 4.66% (inactive).

Turning to `Cc1ccc(-c2ncn(-c3ccc(Nc4nccc(-c5cccc(N6CCOCC6)c5)n4)cc3)n2)cn1`, the Potency was 4.18 µM (active).

As for `COc1cc2c(NC3CCN(C(C)C)CC3)nc(N3CCCN(C)CC3)nc2cc1OCCOCCN(C)C`, the “activity change, negative = inhibition” value is -9.4% (inactive). For `CC(C)C[C@H](NC(=O)[C@H](CCc1ccccc1)NC(=O)CN1CCOCC1)C(=O)N[C@@H](Cc1ccccc1)C(=O)N[C@@H](CC(C)C)C(=O)[C@@]1(C)CO1`, the Potency is 2.35 µM (active). With `C=C1CO[C@@]2(O[C@H]3CC4C5CC=C6C[C@@H](O)C[C@@H](O[C@@H]7OC[C@H](O)[C@H](O[C@@H]8OC[C@@H](O)[C@H](O)[C@H]8O)[C@H]7O[C@@H]7O[C@@H](C)[C@H](OC(C)=O)[C@@H](OC(C)=O)[C@H]7OC(C)=O)[C@]6(C)C5CC[C@]4(C)[C@@H]3[C@@H]2C)[C@@H](O)[C@H]1OC1OC(C)C(O)C(O)C1O` (stereo not given in full), the activity change, negative = inhibition was 4.44% [at 8.96 µM] (inactive).

For `CC1(C)CC(NC(=O)C(=O)Nc2ccc(Br)cc2)CC(C)(C)N1`, the “activity change, negative = inhibition” value was -3.92% (inactive). Still for that read-out and setting: under `CC[n+]1c(-c2ccccc2)c2cc(N)ccc2c2ccc(N)cc21` stands -14% (inactive); under `CCC(C)C(=O)OC1CC(O)C23C4OCC5(C(O)CC2C1(C)C(O)O4)C3C(=O)C(O)C1(C)C(O)(c2ccoc2)CC2OC251` (stereo not given), 3.68% [at 15.2 µM] (inactive). `C[C@@]12O[C@@H](C[C@]1(O)CO)n1c3ccccc3c3c4c(c5c6ccccc6n2c5c31)CNC4=O`: the Potency was 5.26 µM (active). Same read-out and setting: as for `COC[C@H](NC(=O)c1cnc(C)s1)C(=O)N[C@@H](COC)C(=O)N[C@@H](Cc1ccccc1)C(=O)[C@@]1(C)CO1`, the figure is 0.935 µM (active).

These data come from PubChem BioAssay AID1508635 (National Center for Advancing Translational Sciences (NCATS), 2021).
